Measurements reported in PubChem BioAssay (EPA / NIEHS).
Several values for one entry are separate records, joined by “and”; a condition that tells them apart may be missing. Equal values may be shown once. Results filed as inconclusive are left out. Where a structure was tested more than once in an assay, its records may differ in their call. Activity calls are given as the source filed them. How the source made its calls, unless noted: active means hit-call score of the fitted dose curve at least 0.9, where 1 is the maximum; inactive means score below 0.9.

Assays:
[1] = BSK_LPS_PGE2: BioMAP Diversity Plus: LPS Assay for Prostaglandin E2 (PGE2) Biomarker Activity (AID 2283082); conditions: primary human HUVEC with PBMC; actives raise or lower the signal;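 on AC50: secreted prostaglandin E2 measured by ELISA in LPS-stimulated co-culture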
How it was run: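 HUVEC plus human PBMC co-culture stimulated with LPS; secreted PGE2 quantified by ELISA 24 h after chemical dosing. Activity fitted bidirectionally against DMSO baseline; parallel SRB staining (0.1% SRB after 10% TCA fixation, 560 nm) flags overt cytotoxicity.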

[2] = read-out: Macrophage colony-stimulating factor (MCSF), CSF1 (gene 1435); test: BSK_LPS_MCSF: BioMAP Diversity Plus: LPS Assay for Macrophage colony-stimulating factor (MCSF) Biomarker Activity (AID 2283083); conditions: primary human HUVEC with PBMC; actives raise or lower the signal
How it was run: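 Human umbilical vein endothelial cells co-cultured with peripheral blood mononuclear cells were exposed to compound for 24 h. M-CSF levels were measured by ELISA, and bidirectional curve fitting used DMSO as the negative control and baseline.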

[3] = read-out: Tissue Factor, F3 (gene 2152); test: BSK_LPS_TissueFactor: BioMAP Diversity Plus: LPS Assay for Tissue Factor Biomarker Activity (AID 2283084); conditions: primary human HUVEC with PBMC; actives raise or lower the signal
How it was run: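 Human umbilical vein endothelial cells co-cultured with peripheral blood mononuclear cells were dosed and stimulated with LPS. Cell-surface CD142 was quantified by ELISA at 24 h. Activity was fitted bidirectionally against DMSO baseline.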

[4] = read-out: Tumor necrosis factor (Homo sapiens) (UniProt P01375); test: BSK_LPS_TNFa: BioMAP Diversity Plus: LPS Assay for Tumour Necrosis Factor alpha (TNFa) Biomarker Activity (AID 2283085); conditions: primary human HUVEC with PBMC; actives raise or lower the signal
How it was run: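 Human umbilical vein endothelial cells co-cultured with PBMC and stimulated with LPS. TNFa was measured by ELISA 24 h after chemical dosing, fitted bidirectionally relative to DMSO.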

[5] = read-out: Vascular cell adhesion molecule 1 (VCAM1), VCAM1 (gene 7412); test: BSK_LPS_VCAM1: BioMAP Diversity Plus: LPS Assay for Vascular cell adhesion molecule 1 (VCAM1) Biomarker Activity (AID 2283086); conditions: primary human HUVEC with PBMC; actives raise or lower the signal
How it was run: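 Human umbilical vein endothelial cells co-cultured with PBMC and stimulated with LPS; VCAM-1 measured by ELISA 24 h after dosing. Bidirectional curve fitting against DMSO baseline; cytotoxicity tracked in parallel by SRB total-protein staining.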

[6] = read-out: CD38, CD38 (gene 952); test: BSK_SAg_CD38: BioMAP Diversity Plus: SAg Assay for CD38 Biomarker Activity (AID 2283087); conditions: primary human HUVEC with PBMC; actives raise or lower the signal
How it was run: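 Human HUVEC plus PBMC co-culture stimulated with superantigen; CD38 measured by ELISA 24 h after chemical dosing. Fluorescence read-out, bidirectional fit against DMSO; cytotoxicity tracked in parallel by SRB and Alamar Blue.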

[7] = read-out: CD40, CD40 (gene 958); test: BSK_SAg_CD40: BioMAP Diversity Plus: SAg Assay for CD40 Biomarker Activity (AID 2283088); conditions: primary human HUVEC with PBMC; actives raise or lower the signal
How it was run: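 Human umbilical vein endothelial cells co-cultured with PBMC; CD40 levels measured by ELISA with fluorescence read-out 24 h after chemical dosing. Gain or loss of signal fitted bidirectionally against DMSO baseline.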

[8] = read-out: CD69, CD69 (gene 969); test: BSK_SAg_CD69: BioMAP Diversity Plus: SAg Assay for CD69 Biomarker Activity (AID 2283089); conditions: primary human HUVEC with PBMC; actives raise or lower the signal;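 on AC50: cell surface CD69 protein quantified by ELISA with fluorescence detection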
How it was run: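 Values derive from bidirectional fitting relative to DMSO vehicle. Cells: umbilical vein endothelium plus peripheral blood mononuclear cells, treated 24 h before fluorescent ELISA for CD69.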

[9] = read-out: Monocyte Chemoattractant Protein-1 (MCP1), CCL2 (gene 6347); test: BSK_SAg_MCP1: BioMAP Diversity Plus: SAg Assay for Monocyte Chemoattractant Protein-1 (MCP1) Biomarker Activity (AID 2283090); conditions: primary human HUVEC with PBMC; actives raise or lower the signal
How it was run: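 MCP-1 levels in the endothelial–PBMC SAg co-culture were quantified by ELISA at 24 h post-dosing; both increases and decreases versus DMSO scored. Cytotoxicity monitored by SRB total protein in parallel cultures.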

[10] = read-out: E-selectin (Homo sapiens) (UniProt P16581); test: BSK_SAg_Eselectin: BioMAP Diversity Plus: SAg Assay for Eselectin Biomarker Activity (AID 2283091); conditions: primary human HUVEC with PBMC; actives raise or lower the signal
How it was run: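 HUVEC co-cultured with PBMC, compound dosed then read at 24 h; E-selectin measured by ELISA. Activity fitted bidirectionally against DMSO as negative control and baseline.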

[11] = read-out: Monokine induced gamma interferon (MIG), CXCL9 (gene 4283); test: BSK_SAg_MIG: BioMAP Diversity Plus: SAg Assay for Monokine induced gamma interferon (MIG) Biomarker Activity (AID 2283092); conditions: primary human HUVEC with PBMC; actives raise or lower the signal
How it was run: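 Values reflect bidirectional fitting of ELISA-measured MIG against DMSO vehicle, taken 24 h after dosing of a co-culture of human umbilical vein endothelial cells and peripheral blood mononuclear cells.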

[12] = BSK_SAg_PBMCCytotoxicity: PBMC Cytotoxicity Assessment in the BioMAP Diversity Plus: SAg Assay (AID 2283093); conditions: primary human HUVEC with PBMC;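 further: PBMC viability measured as Alamar Blue reduction fluorescence at 546/580 nm; fitted both ways against DMSO so a hit may be loss or gain of signal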;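 on AC50: PBMC superantigen activated with SEB plus TSST-1 one hour after compound addition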
How it was run: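 HUVEC/PBMC co-culture; PBMC exposed to chemical 1 h before SEB and TSST-1 activation (20 ng/mL each), incubated 90 h, then Alamar Blue 6 h, fluorescence 546/580 nm. Bidirectional fit versus DMSO baseline.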

[13] = read-out: Interleukin-8 (IL8), CXCL8 (gene 3576); test: BSK_SAg_IL8: BioMAP Diversity Plus: SAg Assay for Interleukin-8 (IL8) Biomarker Activity (AID 2283094); conditions: primary human HUVEC with PBMC; actives raise or lower the signal
How it was run: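 Human umbilical vein endothelial cells co-cultured with PBMC, stimulated with superantigen; IL-8 measured by ELISA 24 h after chemical dosing. Bidirectional fitting versus DMSO; SRB staining in parallel cultures tracks cytotoxicity.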

[14] = BSK_SAg_SRB: Viability Assessment in the BioMAP Diversity Plus: SAg Assay (AID 2283096); conditions: primary human HUVEC with PBMC;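 further: cells read one day after compound addition; hits may be either gain or loss of signal compared with DMSO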
How it was run: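 Human umbilical vein endothelial cells co-cultured with PBMC, read 24 h after compound dosing. Total protein measured by sulforhodamine B staining (0.1% SRB after 10% TCA fixation, absorbance 560 nm); bidirectional fit versus DMSO baseline.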

[15] = molecular target: human CYP19A1, CYP19A1 (gene 1588) (UniProt P11511); test: NVS_ADME_hCYP19A1: NovaScreen (NVS) CYP450-related Enzyme Activity (ADME) Assay for human CYP19A1 (AID 2283098; active means hit-call score of the fitted dose curve at least 0.9, where 1 is the maximum)
How it was run: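 Recombinant enzyme in a cell-free format, read 0.5 h after dosing by fluorescence from a fluorogenic substrate. Loss of signal was fitted against acetonitrile as baseline. Primary screen in duplicate at 10 uM, actives then tested in concentration series.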

[16] = molecular target: human CYP2A6, CYP2A6 (gene 1548) (UniProt P11509); test: NVS_ADME_hCYP2A6: NovaScreen (NVS) CYP450-related Enzyme Activity (ADME) Assay for human CYP2A6 (AID 2283099; active means hit-call score of the fitted dose curve at least 0.9, where 1 is the maximum)
How it was run: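 Cell-free fluorescence readout of recombinant human CYP2A6 expressed in insect cells, read 0.5 h after dosing; loss of signal versus acetonitrile negative control. Primary screen in duplicate at 10 uM; actives re-run in concentration-response up to 20 uM.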

[17] = molecular target: human CYP1A2, CYP1A2 (gene 1544) (UniProt P05177); test: NVS_ADME_hCYP1A2: NovaScreen (NVS) CYP450-related Enzyme Activity (ADME) Assay for human CYP1A2 (AID 2283102; active means hit-call score of the fitted dose curve at least 0.9, where 1 is the maximum;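 on AC50: potency for inhibition since loss of fluorescence marks reduced CYP1A2 activity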)
How it was run: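 Cell-free recombinant human CYP1A2 expressed in insect cells, with fluorogenic substrate; fluorescence intensity read 0.5 h after dosing. Loss of signal relative to acetonitrile baseline scored. Primary screen in duplicate at 10 uM; actives retested in concentration series.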

[18] = BSK_SAg_Proliferation: Cell Proliferation Assessment in the BioMAP Diversity Plus: SAg Assay (AID 2283095); conditions: primary human HUVEC with PBMC
How it was run: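 Human umbilical vein endothelial cells co-cultured with PBMC; sulforhodamine B total-protein staining (0.1% SRB after 10% TCA fixation, absorbance 560 nm) at 96 h in sub-confluent culture. Fitted bidirectionally against DMSO.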

[19] = molecular target: human CYP2B6, CYP2B6 (gene 1555) (UniProt P20813); test: NVS_ADME_hCYP2B6: NovaScreen (NVS) CYP450-related Enzyme Activity (ADME) Assay for human CYP2B6 (AID 2283101; active means hit-call score of the fitted dose curve at least 0.9, where 1 is the maximum)
How it was run: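 Compounds were first screened in duplicate at 10 uM against recombinant enzyme, with the fluorescent product measured after 1 hour. Active compounds were retested over a concentration series. Loss of fluorescence versus acetonitrile control was scored as reduced enzyme activity.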

Measured: AC50

Chain of human CYP1A2, CYP1A2 (gene 1544) (P05177 whole entry, looked up): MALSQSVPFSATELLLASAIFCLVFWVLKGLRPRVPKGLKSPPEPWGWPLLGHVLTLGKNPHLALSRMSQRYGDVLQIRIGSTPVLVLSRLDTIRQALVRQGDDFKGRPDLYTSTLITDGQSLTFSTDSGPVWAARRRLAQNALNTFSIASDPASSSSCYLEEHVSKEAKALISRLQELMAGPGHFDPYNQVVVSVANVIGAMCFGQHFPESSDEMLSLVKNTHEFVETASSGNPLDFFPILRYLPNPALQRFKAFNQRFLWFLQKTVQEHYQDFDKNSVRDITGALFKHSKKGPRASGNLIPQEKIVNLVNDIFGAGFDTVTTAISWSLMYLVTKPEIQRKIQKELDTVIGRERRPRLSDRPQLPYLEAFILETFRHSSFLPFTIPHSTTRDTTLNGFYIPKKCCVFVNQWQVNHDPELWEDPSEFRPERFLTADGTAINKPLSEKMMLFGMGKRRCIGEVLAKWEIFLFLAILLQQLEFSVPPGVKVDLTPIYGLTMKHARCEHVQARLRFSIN
Chain of E-selectin (Homo sapiens) (P16581 whole entry, looked up): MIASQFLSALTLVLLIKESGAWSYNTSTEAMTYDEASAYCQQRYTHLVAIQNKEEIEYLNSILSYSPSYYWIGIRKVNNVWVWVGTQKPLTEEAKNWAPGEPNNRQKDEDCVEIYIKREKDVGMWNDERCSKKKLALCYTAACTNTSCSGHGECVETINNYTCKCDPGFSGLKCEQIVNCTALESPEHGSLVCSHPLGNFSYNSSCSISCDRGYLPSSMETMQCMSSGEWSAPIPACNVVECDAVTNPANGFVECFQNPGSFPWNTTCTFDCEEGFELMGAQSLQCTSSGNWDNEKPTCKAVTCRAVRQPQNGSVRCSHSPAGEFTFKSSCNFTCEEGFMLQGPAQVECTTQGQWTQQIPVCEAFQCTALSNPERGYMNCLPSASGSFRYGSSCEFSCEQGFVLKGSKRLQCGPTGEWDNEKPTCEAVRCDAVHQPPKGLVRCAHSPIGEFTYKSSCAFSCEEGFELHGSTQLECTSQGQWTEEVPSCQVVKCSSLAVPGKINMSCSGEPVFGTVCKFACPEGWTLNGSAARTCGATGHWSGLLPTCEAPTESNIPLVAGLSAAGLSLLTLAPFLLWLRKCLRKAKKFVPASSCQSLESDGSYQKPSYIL
Chain of Tumor necrosis factor (Homo sapiens) (P01375 whole entry, looked up): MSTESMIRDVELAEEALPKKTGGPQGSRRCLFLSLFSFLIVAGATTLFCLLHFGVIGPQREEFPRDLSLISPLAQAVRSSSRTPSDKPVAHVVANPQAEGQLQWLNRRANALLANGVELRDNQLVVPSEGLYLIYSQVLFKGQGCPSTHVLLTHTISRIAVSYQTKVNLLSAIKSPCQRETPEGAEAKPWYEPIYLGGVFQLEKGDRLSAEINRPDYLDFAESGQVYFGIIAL
Chain of human CYP2A6, CYP2A6 (gene 1548) (P11509 whole entry, looked up): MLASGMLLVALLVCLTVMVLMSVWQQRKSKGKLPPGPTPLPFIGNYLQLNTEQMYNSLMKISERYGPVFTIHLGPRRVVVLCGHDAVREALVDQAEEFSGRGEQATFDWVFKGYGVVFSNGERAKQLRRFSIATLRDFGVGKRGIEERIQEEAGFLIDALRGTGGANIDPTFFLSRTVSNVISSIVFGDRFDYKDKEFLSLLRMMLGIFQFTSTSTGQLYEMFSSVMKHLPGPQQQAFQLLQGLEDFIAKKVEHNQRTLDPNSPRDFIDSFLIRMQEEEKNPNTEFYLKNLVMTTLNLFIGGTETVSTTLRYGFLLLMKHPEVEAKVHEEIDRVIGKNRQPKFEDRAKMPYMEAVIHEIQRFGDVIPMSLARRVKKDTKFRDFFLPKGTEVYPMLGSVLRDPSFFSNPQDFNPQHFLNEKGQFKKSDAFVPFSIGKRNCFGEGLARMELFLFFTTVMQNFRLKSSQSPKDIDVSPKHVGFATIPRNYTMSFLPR
Chain of human CYP19A1, CYP19A1 (gene 1588) (P11511 whole entry, looked up): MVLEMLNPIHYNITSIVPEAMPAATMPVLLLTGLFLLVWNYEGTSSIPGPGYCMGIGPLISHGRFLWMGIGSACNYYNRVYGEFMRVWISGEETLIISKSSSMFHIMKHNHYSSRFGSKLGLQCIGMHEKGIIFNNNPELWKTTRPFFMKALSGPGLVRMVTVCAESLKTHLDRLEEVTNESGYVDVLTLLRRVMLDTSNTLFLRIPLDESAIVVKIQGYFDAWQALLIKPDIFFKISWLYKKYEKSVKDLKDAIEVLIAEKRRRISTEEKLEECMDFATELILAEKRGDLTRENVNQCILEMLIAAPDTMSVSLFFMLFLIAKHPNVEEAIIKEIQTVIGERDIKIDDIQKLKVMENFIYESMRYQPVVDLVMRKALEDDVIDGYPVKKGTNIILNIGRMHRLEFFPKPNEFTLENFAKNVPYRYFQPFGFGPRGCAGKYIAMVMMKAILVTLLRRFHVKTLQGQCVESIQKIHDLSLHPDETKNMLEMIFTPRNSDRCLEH
Chain of human CYP2B6, CYP2B6 (gene 1555) (P20813 whole entry, looked up): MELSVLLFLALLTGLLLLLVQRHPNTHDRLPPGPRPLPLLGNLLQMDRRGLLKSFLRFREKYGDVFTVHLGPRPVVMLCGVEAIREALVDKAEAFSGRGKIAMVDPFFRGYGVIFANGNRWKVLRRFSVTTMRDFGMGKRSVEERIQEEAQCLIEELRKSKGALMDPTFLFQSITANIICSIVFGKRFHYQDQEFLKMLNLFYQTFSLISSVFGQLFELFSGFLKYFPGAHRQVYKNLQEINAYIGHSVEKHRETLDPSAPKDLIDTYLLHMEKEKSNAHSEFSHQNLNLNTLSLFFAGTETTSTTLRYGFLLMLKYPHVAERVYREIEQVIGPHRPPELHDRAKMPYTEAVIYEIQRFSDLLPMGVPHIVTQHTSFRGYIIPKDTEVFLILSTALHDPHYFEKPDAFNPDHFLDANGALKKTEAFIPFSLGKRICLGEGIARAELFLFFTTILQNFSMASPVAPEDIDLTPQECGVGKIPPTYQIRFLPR

CCC(O)=C1C(=O)CC(C(=O)O)CC1=O (stereo not drawn)
inactive: [1] | [2] | [3] | [4] | [5] | [6] | [7] | [8] | [9] | [10] | [11] | [12] | [13] | [14]

OB(O)O
inactive: [1] | [2] | [3] | [4] | [5] | [6] | [7] | [8] | [9] | [10] | [11] | [12] | [13] | [14]

S=C(S)NCCNC(=S)S.[Mn+2].[S-]C([S-])=NCCN=C([S-])[S-].[Zn+2]
active: [4] 2.39 µM | [5] 8.85 µM | [10] 12.4 µM | [12] 7.86 µM and 20 µM
inactive: [1] | [2] | [3] | [4] | [5] | [6] | [7] | [8] | [9] | [10] | [11] | [12] | [13] | [14] | [15] | [16] | [17]

COc1c(Cl)ccc(Cl)c1C(=O)O
inactive: [1] | [2] | [3] | [4] | [5] | [6] | [7] | [8] | [10] | [11] | [12] | [13] | [18] | [14]
active: [9] 11.8 µM

C#CCOC(=O)[C@@H](C)Oc1ccc(Oc2ncc(Cl)cc2F)cc1
active: [19] 0.777 µM | [17] 1.64 µM
inactive: [1] | [2] | [3] | [4] | [5] | [6] | [7] | [8] | [9] | [10] | [11] | [12] | [13] | [14]

CCOC(=O)COc1cc(-n2ncc(C(F)(F)F)c(C)c2=O)c(F)cc1Cl
inactive: [1] | [2] | [3] | [4] | [5] | [6] | [7] | [8] | [9] | [10] | [11] | [12] | [13] | [14]

Cc1nn(C)c(Oc2ccccc2)c1C=NOCc1ccc(C(=O)OC(C)(C)C)cc1
inactive: [3] | [4] | [12]
active: [1] 1.11 µM | [2] 3.48 µM | [5] 9.84 µM | [6] 5.76 µM | [7] 6.66 µM | [8] 4.1 µM | [9] 7.6 µM | [10] 4.27 µM | [11] 19 µM | [13] 3.97 µM | [14] 20 µM

O=C(O)c1ccccc1
inactive: [1] | [2] | [3] | [4] | [5] | [6] | [7] | [8] | [9] | [10] | [11] | [12] | [13] | [14] | [16]
